Experimental data as given in PubChem BioAssay (NCATS).
Inconclusive results are not listed. The source made the active and inactive calls. Unless noted, calls follow the shape of the dose curve; as a rule, active = well fitted curve in the direction sought with a large enough effect; inconclusive = small, poorly fitted or top-dose-only effect, or another doubt; inactive = no such curve, though single readings can be large; an effect the other way counts as inactive or inconclusive.

Key:
[1] = biological target: Rap guanine nucleotide exchange factor 3 (Homo sapiens) (UniProt O95398); assay: Confirmatory qHTS for antagonist of cAMP-regulated guanine nucleotide exchange factor 3 (EPAC1) (AID 1645880); conditions: EPAC1 Rap1B-BODIPY-GDP exchange, fluorescence; activity, negative = inhibition: at 115 µM (top of the series);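 also: plate controls were DMSO only for no effect and full effect of the ATA control for full effect; nearly all actives have a fitted effect of over 55% in size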
Method in brief: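 Released BODIPY-GDP fluoresces less than Rap1-bound BODIPY-GDP; the signal is followed at 480/540 nm at 5-min intervals over 30 min, after 5 min at room temperature. Reactions contain 100 nM EPAC1, 250 nM RAP1B-BODIPY-GDP and 50 uM GDP; results are normalized to ATA and DMSO.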

[2] = biological target: Rap guanine nucleotide exchange factor 3 (Homo sapiens) (UniProt O95398); assay: Confirmatory qHTS for agonist of cAMP-regulated guanine nucleotide exchange factor 3 (EPAC1) (AID 1645881); also: nearly all actives have a fitted effect of over 75% in size; also: potency is read from the fitted curve at half-maximal effect;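 as to activation: EPAC1 catalysed release of BODIPY-GDP from Rap1B seen as fluorescence loss; 100% = effect of cAMP agonist control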
[3] = biological target: Rap guanine nucleotide exchange factor 4 (Homo sapiens) (UniProt Q8WZA2); assay: Confirmatory qHTS for agonist of cAMP-regulated guanine nucleotide exchange factor 4 (EPAC2) (AID 1645884);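 also: nucleotide exchange releases bodipy-GDP from Rap1 and this lowers its fluorescence; nearly all actives have a fitted effect of over 65% in size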; also: potency is read from the fitted curve at half-maximal effect
[4] = biological target: Rap guanine nucleotide exchange factor 4 (Homo sapiens) (UniProt Q8WZA2); assay: Confirmatory qHTS for antagonist of cAMP-regulated guanine nucleotide exchange factor 4 (EPAC2) (AID 1645885); also: nearly all actives have a fitted effect of over 25% in size; also: potency is read from the fitted curve at half-maximal effect
[5] = biological target: Rap guanine nucleotide exchange factor 3 (Homo sapiens) (UniProt O95398); assay: Counterscreen qHTS for agonist of cAMP-regulated guanine nucleotide exchange factor 3 (EPAC1) (AID 1645889); also: nearly all actives have a fitted effect of over 40% in size; also: potency is read from the fitted curve at half-maximal effect; as to activation: % of control where 0% means no effect
Method in brief: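 Rap1B–BODIPY-GDP (250 nM) with 50 uM GDP; compounds pin-transferred to 9.74 nM–152 uM final (activator) or from 7.32 nM upwards (inhibitor). Fluorescence Ex/Em 480/540 nm read at 5 and 30 min, then after adding cAMP or buffer, at room temperature.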

[6] = biological target: Lysosomal acid glucosylceramidase (Homo sapiens) (UniProt P04062); assay: Glucocerebrosidase-p2 (AID 348; in the data active = potency below about 10 µM; also: potency is read from the fitted curve at half-maximal effect); conditions: purified GBA, blue fluorogenic substrate, 40 min
Method in brief: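 Normal human glucocerebrosidase (0.2 nM) with blue fluorogenic substrate (80 uM final) in citrate/phosphate pH 5.9 with 10mM sodium taurocholate, 0.01% tween-20; 40 min RT, NaOH/glycine stop; fluorescence Ex 365/Em 440; AC50 from a titration from 0.6 nM upwards.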

[7] = biological target: Cytochrome P450 1A2 (Homo sapiens) (UniProt P05177); assay: p450-cyp1a2 (AID 410; calls by dose curve; also: potency is read from the fitted curve at half-maximal effect)
Method in brief: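 O-Demethylation of luciferin 6' methyl ether by human CYP1A2 is monitored as luciferase luminescence. Substrate sits at Km (100uM); enzyme is 20nM. Values are scaled to 57 uM furafylline as maximal inhibition.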

[8] = NFAT Signaling Pathway (AID 444; active = well fitted curve in either direction with a large enough effect, not every such curve was filed as active;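 also: carbachol stimulus at about its EC50 of 1 µM final; % is scaled to controls: 0 for no effect and ±100 for the full control effect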); conditions: Jurkat NFAT-bla M1, carbachol, beta-lactamase ratio, 5 h; at 7.69 µM (top of the series) unless noted
Method in brief: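 Jurkat cells with NFAT-driven β-lactamase reporter and co-expressed M1 receptor, stimulated with carbachol (final 1 uM, ~EC50), compound titration, 5 h at 37 °C. CCF4 loaded 1 h at RT; 460/530 nm ratio gave %activity and AC50.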

[9] = Stat Signaling Pathway (AID 446; active = well fitted curve in either direction with a large enough effect, not every such curve was filed as active;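 also: ME-180 cervical cancer cells given 40 pM IL-6 alongside compound; SIE-controlled beta-lactamase reporter measured as 460/530 nm FRET emission ratio; % is scaled to controls: 0 for no effect and ±100 for the full control effect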)
Method in brief: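 FRET read-out (405 nm excitation, 460/530 nm emission) of a beta-lactamase reporter under a STAT-inducible element in ME-180 cervical carcinoma cells. Cells with compound receive 40 pM IL-6 for 5 h. Values are normalised to AC90 stimulation and AC90 JAK-inhibitor controls.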

[10] = biological target: Glucocorticoid receptor (Homo sapiens) (UniProt P04150); assay: GR-GFP Redistribution (AID 450;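 active = compounds whose dose series gives a full or clear partial fitted curve of increased nuclear translocation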; also: potency is read from the fitted curve at half-maximal effect); conditions: U2OS GR-GFP nuclear translocation, laser cytometry, 2 h
[11] = biological target: Glucocorticoid receptor (Homo sapiens) (UniProt P04150); assay: GR-EFC Redistribution (AID 451; calls by dose curve; also: potency is read from the fitted curve at half-maximal effect); conditions: CHO-K1 GR-EFC translocation, beta-gal luminescence, 2 h
Method in brief: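 CHO-K1 cells expressing nuclear EA and GR-ED fragments of b-gal; compounds titrated up to 46 uM final, 2 h at 37 C. GR nuclear translocation read as complemented b-gal luminescence after 1 h RT detection.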

[12] = biological target: Mitogen-activated protein kinase 10 (Mus musculus) (UniProt Q61831); assay: JNK3 AlphaScreen Assay (AID 530; active = well fitted curve in either direction with a large enough effect, not every such curve was filed as active;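 also: kinase came from lysate of stimulated human HepG2 cells; signal reports phosphorylation of biotinylated GST-cJun 1-79 at Ser73 with 10 µM ATP; % is scaled to controls: 0 for no effect and ±100 for the full control effect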)
Method in brief: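 Activity was read by AlphaScreen after JNK3-containing HepG2 lysate (cytokine pre-activated) phosphorylated biotinylated GST-cJun with 10 uM ATP at room temperature. Phospho-Ser73 cJun antibody with Protein-A acceptor beads provided detection.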

[13] = biological target: Cytochrome P450 3A4 (Homo sapiens) (UniProt P08684); assay: qHTS Assay for Activators of Cytochrome P450 3A4 (AID 885); also: nearly all actives have a fitted effect of over 65% in size
Method in brief: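 Luminescent readout of luciferin formed from 25 uM Luciferin-PPXE (KM level) by 20 nM CYP3A4 in 200 mM KPO4, with 60 min NADPH-driven reaction at room temperature after 10 min compound exposure. Ketoconazole (57 uM) defined 100% inhibition.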

[14] = biological target: Cytochrome P450 2C19 (Homo sapiens) (UniProt P33261); assay: qHTS Assay for Inhibitors and Substrates of Cytochrome P450 2C19 (AID 899); also: potency is read from the fitted curve at half-maximal effect; nearly all actives have a fitted effect of over 60% in size
Method in brief: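 Luminescent read-out of luciferin formed from Luciferin-H EGE (10uM, equal to KM). Enzyme 5nM in 50mM KPO4; compound added, 10 min at 37C, then NADPH regenerating system for 60 min at 37C. Full inhibition defined by 57uM ketoconazole.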

[15] = biological target: Tumor susceptibility gene 101 protein (Homo sapiens) (UniProt Q99816); assay: qHTS Assay for Iinhibitors of HIV-1 Budding by Blocking the Interaction of PTAP/TSG101: Hit Validation (AID 651600); also: nearly all actives have a fitted effect of over 70% in size; also: potency is read from the fitted curve at half-maximal effect
Method in brief: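 Measuring PTAP–Tsg101 interaction by FP: protein at 10 uM and fluorescent peptide at 50 nM (final), buffer 10 mM HEPES pH 7.5 with 0.15 M NaCl, 3 mM EDTA, 0.1 mM TCEP, 0.01% Tween 20; 20 min incubation, r.t.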

[16] = AP1 Signaling Pathway (AID 357; active = well fitted curve in either direction with a large enough effect, not every such curve was filed as active;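 also: ME-180 reporter cells stimulated with EGF at its EC50 level; % is scaled to controls: 0 for no effect and ±100 for the full control effect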); conditions: ME-180 AP-1-bla reporter, EGF-induced, beta-lactamase ratio, 5 h; at 7.69 µM (top of the series) unless noted
Method in brief: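 AP-1-bla ME-180 cells, Opti-MEM + 0.5% dialyzed FBS, plated overnight 37 °C. Cpd titration + EC50 EGF, 5 h 37 °C. CCF4 2.5 h RT; ex 405, em 460/530 ratio → %activity, AC50.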

[17] = biological target: 3',5'-cyclic-AMP phosphodiesterase 4B (Homo sapiens) (UniProt Q07343); assay: qHTS Assay for Inhibitors of PDE-IV (AID 607; active = well fitted activation curve with a large enough effect in the main read-out, with a control signal flat, not every such curve was filed as active; also: % of control where 0% means no effect)
Method in brief: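 Cell-based read-out of cAMP via a modified cyclic nucleotide-gated channel and membrane potential dye (535/590 nm) in HEK293 cells expressing PDE4 endogenously. Compounds tested up to 22.9 uM final; 100 uM RO 20-1724 reference.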

[18] = qHTS Assay for Identification of Small Molecule Agonists for Hypoxia Response Element Signaling Pathway (AID 914; active = well fitted activation curve with a large enough effect in the signal ratio, with a control signal flat, not every such curve was filed as active; the % refers to the signal ratio; also: potency is read from the fitted curve at half-maximal effect); conditions: ME-180 (cervical carcinoma) HRE-bla reporter, beta-lactamase ratio, CoCl2, 17 h; activation: stronger effect = higher value
Method in brief: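 qHTS titration; ME-180 HRE-bla cells; EC50 CoCl2 co-treatment, 17 h at 37 degrees Celsius; CCF4 dye, ex 405nm, em 460nm and 530nm; %Activity from ratio; AC50.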

[19] = biological target: Dual specificity protein kinase CLK4 (Homo sapiens) (UniProt Q9HAZ1); assay: qHTS Assay for Inhibitors of CDC-like Kinase 4 (ADP-Glo Assay) (AID 1771); also: % is scaled to controls: 0 for no effect and ±100 for the full control effect; nearly all actives have a fitted effect of over 70% in size
Method in brief: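 Compounds are pin-transferred onto substrate mix (100 uM RS peptide, 1 uM ATP), then 25 nM Clk4 is added. After 1 hr at room temperature, ADP-Glo reagent runs 45 min, detection reagent 30 min, then luminescence is read.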

[20] = biological target: Dual specificity protein kinase CLK4 (Homo sapiens) (UniProt Q9HAZ1); assay: qHTS Assay for Inhibitors of CDC-like Kinase 4 (ADP-FP Assay) (AID 1795);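 also: recombinant human CLK4 phosphorylating RS repeat peptide at 1 µM ATP; % is scaled to controls: 0 for no effect and ±100 for the full control effect; nearly all actives have a fitted effect of over 60% in size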
Method in brief: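 Kinase activity was followed as ADP output, converted from fluorescence polarization with a calibration curve. Reactions ran one hour at low ATP (1 uM) with RS peptide substrate.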

[21] = biological target: Ubiquitin carboxyl-terminal hydrolase 1 (Homo sapiens) (UniProt O94782); assay: Inhibitors of USP1/UAF1: Pilot qHTS (AID 504865);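 also: rhodamine fluorescence freed from ubiquitin-rhodamine substrate followed over time; top concentration of the series differs between compounds; % is scaled to controls: 0 for no effect and ±100 for the full control effect; nearly all actives have a fitted effect of over 35% in size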
Method in brief: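 Enzyme-free wells gave the negative control, while test wells held 1nM USP1/UAF1 preincubated with compound for 15 min at room temperature. Ub-Rho at 150nM final started the reaction, and fluorescence at 480/540 nm was recorded kinetically.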

[22] = biological target: Cytochrome P450 2C9 (Homo sapiens) (UniProt P11712); assay: qHTS Assay for Inhibitors and Substrates of Cytochrome P450 2C9 (AID 883); also: potency is read from the fitted curve at half-maximal effect; nearly all actives have a fitted effect of over 60% in size
Method in brief: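 10nM CYP2C9 + 100uM Luciferin-H (=KM), 25mM KPO4; cpd 10 min 37C; NADPH regen, 60 min 37C; stop/detect with P450 Glo-Buffer 20 min; luminescence. Norm. to 57uM sulphaphenazole as full inhibition.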

[23] = biological target: Cytochrome P450 3A4 (Homo sapiens) (UniProt P08684); assay: qHTS Assay for Inhibitors and Substrates of Cytochrome P450 3A4 (AID 884); also: potency is read from the fitted curve at half-maximal effect; nearly all actives have a fitted effect of over 50% in size
Method in brief: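 Luminescent readout of luciferin produced by CYP3A4 (20 nM) dealkylation of Luciferin-PPXE, 25 uM (its KM). NADPH-driven reaction ran 60 min at RT after 10 min compound preincubation; data scaled to 57 uM ketoconazole as 100% inhibition.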

Rap guanine nucleotide exchange factor 3 (Homo sapiens), sequence (O95398 whole entry, looked up): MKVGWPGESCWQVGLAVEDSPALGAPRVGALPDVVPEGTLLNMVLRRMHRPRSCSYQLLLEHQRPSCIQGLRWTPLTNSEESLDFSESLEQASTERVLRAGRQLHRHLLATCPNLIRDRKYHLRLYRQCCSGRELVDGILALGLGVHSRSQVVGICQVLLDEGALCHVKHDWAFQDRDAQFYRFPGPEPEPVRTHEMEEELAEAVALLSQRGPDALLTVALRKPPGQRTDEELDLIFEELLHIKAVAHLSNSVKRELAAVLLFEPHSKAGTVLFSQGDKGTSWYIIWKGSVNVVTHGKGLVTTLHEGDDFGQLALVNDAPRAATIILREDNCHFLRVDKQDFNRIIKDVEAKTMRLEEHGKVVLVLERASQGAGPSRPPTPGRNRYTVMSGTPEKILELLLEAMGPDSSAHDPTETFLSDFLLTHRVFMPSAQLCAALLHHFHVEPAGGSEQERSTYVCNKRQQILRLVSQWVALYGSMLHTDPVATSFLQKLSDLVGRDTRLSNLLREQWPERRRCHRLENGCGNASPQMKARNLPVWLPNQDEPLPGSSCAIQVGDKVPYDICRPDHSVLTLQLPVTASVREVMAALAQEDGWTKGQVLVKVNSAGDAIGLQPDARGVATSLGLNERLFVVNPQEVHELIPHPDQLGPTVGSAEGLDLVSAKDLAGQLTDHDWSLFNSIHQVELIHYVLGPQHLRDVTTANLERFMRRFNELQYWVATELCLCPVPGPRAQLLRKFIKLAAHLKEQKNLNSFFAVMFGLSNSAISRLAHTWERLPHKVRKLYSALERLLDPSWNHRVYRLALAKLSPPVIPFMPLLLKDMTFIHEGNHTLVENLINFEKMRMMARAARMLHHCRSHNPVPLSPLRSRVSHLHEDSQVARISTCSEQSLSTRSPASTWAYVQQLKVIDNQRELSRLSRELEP
Cytochrome P450 3A4 (Homo sapiens), sequence (P08684 whole entry, looked up): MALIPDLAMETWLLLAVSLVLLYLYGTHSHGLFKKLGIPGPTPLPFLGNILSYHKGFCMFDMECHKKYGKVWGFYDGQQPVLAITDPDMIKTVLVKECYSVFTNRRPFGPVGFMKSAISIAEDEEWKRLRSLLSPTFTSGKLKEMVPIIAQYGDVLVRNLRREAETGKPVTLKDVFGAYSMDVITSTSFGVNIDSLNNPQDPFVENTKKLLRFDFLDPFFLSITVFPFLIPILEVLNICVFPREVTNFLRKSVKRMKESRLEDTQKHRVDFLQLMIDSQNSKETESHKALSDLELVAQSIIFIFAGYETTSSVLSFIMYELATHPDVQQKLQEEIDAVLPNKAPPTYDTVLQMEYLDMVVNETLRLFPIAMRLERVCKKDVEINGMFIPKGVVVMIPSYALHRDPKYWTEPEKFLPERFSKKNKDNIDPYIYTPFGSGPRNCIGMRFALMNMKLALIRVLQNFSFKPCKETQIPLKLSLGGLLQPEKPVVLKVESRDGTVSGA
Glucocorticoid receptor (Homo sapiens), sequence (P04150 whole entry, looked up, the tested form may be a part): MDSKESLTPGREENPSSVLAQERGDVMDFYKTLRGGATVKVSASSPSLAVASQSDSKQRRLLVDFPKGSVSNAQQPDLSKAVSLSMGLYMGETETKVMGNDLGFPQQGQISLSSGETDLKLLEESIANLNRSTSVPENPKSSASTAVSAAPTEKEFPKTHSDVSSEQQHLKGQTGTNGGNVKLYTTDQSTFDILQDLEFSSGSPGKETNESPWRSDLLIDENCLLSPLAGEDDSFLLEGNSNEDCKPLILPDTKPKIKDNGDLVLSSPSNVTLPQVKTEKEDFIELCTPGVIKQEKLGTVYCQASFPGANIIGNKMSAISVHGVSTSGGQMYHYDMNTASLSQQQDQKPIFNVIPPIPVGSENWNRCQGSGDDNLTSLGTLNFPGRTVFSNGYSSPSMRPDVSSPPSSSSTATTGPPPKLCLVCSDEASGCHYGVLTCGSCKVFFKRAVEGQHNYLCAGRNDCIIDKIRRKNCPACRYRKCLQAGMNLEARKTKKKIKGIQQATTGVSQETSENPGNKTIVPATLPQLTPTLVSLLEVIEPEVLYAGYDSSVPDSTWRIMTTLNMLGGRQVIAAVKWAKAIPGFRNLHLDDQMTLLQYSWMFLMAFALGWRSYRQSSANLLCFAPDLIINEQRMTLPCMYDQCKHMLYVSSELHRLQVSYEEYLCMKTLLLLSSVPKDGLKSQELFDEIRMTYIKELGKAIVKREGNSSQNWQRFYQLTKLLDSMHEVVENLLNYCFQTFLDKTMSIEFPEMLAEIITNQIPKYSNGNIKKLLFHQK
Lysosomal acid glucosylceramidase (Homo sapiens), sequence (P04062 whole entry, looked up): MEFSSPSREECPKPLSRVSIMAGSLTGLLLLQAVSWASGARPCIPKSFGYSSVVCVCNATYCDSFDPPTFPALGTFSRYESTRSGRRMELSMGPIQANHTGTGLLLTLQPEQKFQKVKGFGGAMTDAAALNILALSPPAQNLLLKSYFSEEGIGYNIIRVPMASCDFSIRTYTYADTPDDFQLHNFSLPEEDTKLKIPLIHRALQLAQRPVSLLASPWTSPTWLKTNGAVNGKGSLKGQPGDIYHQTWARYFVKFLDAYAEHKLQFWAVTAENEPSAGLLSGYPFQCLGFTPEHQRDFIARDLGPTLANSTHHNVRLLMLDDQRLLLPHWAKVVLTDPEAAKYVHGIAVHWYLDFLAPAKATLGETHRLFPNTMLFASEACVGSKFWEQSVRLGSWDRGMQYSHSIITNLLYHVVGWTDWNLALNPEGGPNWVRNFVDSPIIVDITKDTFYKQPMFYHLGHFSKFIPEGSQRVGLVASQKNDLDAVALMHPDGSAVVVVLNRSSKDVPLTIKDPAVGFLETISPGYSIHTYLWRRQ
Cytochrome P450 1A2 (Homo sapiens), sequence (P05177 whole entry, looked up): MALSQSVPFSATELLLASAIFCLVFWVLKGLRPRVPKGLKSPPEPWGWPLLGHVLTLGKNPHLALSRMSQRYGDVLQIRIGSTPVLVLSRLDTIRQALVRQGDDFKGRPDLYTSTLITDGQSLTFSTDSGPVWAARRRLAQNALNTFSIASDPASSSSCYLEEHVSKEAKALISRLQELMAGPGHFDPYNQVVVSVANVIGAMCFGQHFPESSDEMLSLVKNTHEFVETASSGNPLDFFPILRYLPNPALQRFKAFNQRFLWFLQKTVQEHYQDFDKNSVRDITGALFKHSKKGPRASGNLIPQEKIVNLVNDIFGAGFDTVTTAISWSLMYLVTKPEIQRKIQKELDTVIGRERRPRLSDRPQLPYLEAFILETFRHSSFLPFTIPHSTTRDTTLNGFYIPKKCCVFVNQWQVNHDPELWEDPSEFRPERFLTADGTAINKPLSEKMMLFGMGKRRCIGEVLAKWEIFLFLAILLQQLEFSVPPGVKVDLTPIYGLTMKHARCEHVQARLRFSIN
Tumor susceptibility gene 101 protein (Homo sapiens), sequence (Q99816 whole entry, looked up): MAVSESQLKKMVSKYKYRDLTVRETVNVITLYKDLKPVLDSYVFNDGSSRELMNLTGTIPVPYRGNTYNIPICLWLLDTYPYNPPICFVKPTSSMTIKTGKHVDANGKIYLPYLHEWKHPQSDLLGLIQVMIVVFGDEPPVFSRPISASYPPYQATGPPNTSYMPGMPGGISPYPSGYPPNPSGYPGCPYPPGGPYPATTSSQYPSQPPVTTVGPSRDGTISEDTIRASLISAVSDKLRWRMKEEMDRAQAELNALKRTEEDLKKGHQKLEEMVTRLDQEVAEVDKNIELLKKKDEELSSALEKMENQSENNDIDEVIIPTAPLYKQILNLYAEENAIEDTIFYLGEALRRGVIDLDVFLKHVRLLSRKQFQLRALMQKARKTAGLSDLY
Rap guanine nucleotide exchange factor 4 (Homo sapiens), sequence (Q8WZA2 whole entry, looked up): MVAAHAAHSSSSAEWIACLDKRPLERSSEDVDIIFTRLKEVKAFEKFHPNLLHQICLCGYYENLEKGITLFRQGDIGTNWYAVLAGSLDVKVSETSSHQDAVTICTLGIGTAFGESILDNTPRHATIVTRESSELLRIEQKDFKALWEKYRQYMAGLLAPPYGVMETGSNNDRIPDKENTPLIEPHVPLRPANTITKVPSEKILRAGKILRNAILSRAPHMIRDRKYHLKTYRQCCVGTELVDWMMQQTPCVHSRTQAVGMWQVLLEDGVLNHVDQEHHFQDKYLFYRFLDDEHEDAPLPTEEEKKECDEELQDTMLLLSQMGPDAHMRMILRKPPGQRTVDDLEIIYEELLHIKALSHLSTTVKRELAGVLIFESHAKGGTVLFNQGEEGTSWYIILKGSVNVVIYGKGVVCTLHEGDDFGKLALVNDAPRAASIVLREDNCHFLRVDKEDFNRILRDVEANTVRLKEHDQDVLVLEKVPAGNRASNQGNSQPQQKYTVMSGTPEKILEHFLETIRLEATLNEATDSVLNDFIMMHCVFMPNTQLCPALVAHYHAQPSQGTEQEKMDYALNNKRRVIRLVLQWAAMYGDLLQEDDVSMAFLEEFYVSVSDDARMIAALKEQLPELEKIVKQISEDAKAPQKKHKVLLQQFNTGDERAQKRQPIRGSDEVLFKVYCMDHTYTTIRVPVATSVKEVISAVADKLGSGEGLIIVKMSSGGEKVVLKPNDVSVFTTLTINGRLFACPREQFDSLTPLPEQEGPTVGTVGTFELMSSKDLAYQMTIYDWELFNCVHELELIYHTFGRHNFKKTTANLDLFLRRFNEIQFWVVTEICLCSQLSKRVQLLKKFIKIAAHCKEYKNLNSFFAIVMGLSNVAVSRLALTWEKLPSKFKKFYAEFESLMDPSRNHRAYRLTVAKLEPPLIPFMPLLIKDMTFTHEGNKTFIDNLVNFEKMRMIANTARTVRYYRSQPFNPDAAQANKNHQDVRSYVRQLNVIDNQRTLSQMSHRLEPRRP

Cn1cc([C@]2(O)C(=O)Nc3ccc(OC(F)(F)F)cc32)c2ccccc21
inactive: Potency [1] | Potency [2] | activation [3] 14.8% [at 17.1 µM, percent relative to cAMP agonist control] | Potency [4] | activation [5] 32.2% [at 30.8 µM]

O=c1cnc2cnc(Oc3ccccc3)nc2n1Cc1cccs1
inactive: Potency [6] > 11.4 µM | activity change, negative = inhibition [8] -1.41% | outcome [9] | Potency [10] > 9.22 µM | Potency [11] > 46 µM | Potency [12] | outcome [13] | Potency [1] | Potency [2] | Potency [3]
active: Potency [7] 7.94 µM | Potency [14] 1.26 µM | Potency [4] 15.6 µM

O=C1c2cccc3c(O)ccc(c23)C(=O)N1Cc1ccco1
active: Potency [15] 1.46 µM | Potency [2] 100 µM | Potency [3] 100 µM | Potency [4] 67.5 µM | Potency [5] 70.8 µM
inactive: Potency [1]

O=S(=O)(O)c1ccc(N=NNc2ccc(Br)cc2)cc1
inactive: Potency [1] | Potency [2] | Potency [3] | Potency [5]
active: Potency [4] 26.9 µM

CN1CCN(c2ncc3nc(-c4cn(C)c5ccccc45)c(=O)n(CCC#N)c3n2)CC1
inactive: Potency [6] > 11.4 µM | activity change, negative = inhibition [16] -1.18% | Potency [10] > 9.22 µM | Potency [17] | outcome [13] | Potency [19] | Potency [1] | Potency [2] | Potency [3] | Potency [4]
active: Potency [7] 15.8 µM | Potency [18] 3.16 µM

Nc1ccc2cc3[nH]c4cc(N)ccc4c3nc2c1
active: Potency [15] 0.366 µM | Potency [2] 100 µM | Potency [3] 100 µM | Potency [5] 63.1 µM
inactive: Potency [1] | Potency [4]

COc1ccc(CNc2nc(-c3cccnc3)nc3ccccc23)c(OC)c1
inactive: Potency [6] > 11.4 µM | activity change, negative = inhibition [16] -16.7% | activity change, negative = inhibition [8] 6.84% | outcome [9] | Potency [12] | Potency [20] | Potency [21] | Potency [1] | Potency [2] | Potency [3] | Potency [4]

Nc1ccc(-c2c3ccc(=O)cc-3oc3cc(O)ccc23)cc1C(=O)O
active: Potency [15] 23.1 µM | Potency [2] 50.1 µM | Potency [3] 100 µM | Potency [5] 50.1 µM
inactive: Potency [1] | Potency [4]

Cc1nc(Nc2ccc(S(=O)(=O)N3CCCCC3C)cc2)c2nnn(Cc3ccccc3)c2n1 (configuration not stated)
inactive: Potency [15] | Potency [1] | Potency [2] | Potency [3] | Potency [4] | Potency [5]

CN1CCN(c2ncc3nc(CCc4ccccc4)c(=O)n(Cc4cccs4)c3n2)CC1
inactive: Potency [6] > 11.4 µM | activity change, negative = inhibition [16] -5.44% | activity change, negative = inhibition [8] 4.5% | outcome [9] | Potency [10] > 9.22 µM | Potency [11] > 46 µM | Potency [12] | outcome [13] | Potency [1] | Potency [2] | Potency [3] | Potency [4]
active: Potency [7] 15.8 µM

O=C(c1ccco1)N1CCC2(CC1)CN(c1cccc(-c3ccccc3)c1)C2
inactive: Potency [6] > 11.4 µM | activity change, negative = inhibition [16] -23.1% | outcome [9] | Potency [11] > 46 µM | Potency [17] | Potency [1] | Potency [2] | Potency [3] | Potency [4]
active: Potency [7] 7.94 µM

O=C(c1cnccn1)N1CCC[C@@]2(CCN(c3cccc(-c4ccccc4)c3)C2)C1
active: Potency [7] 25.1 µM | Potency [22] 7.94 µM | Potency [23] 3.98 µM
inactive: Potency [6] > 11.4 µM | activity change, negative = inhibition [16] -18.4% | activity change, negative = inhibition [8] 7.34% | outcome [9] | Potency [11] > 46 µM | Potency [12] | outcome [13] | Potency [1] | Potency [2] | Potency [3] | Potency [4]
